MPTP inh – mitochondrial permeability transition pore inhibitors, primary screen, biochemical, isolated mouse mitochondria, absorbance; Ca2+ swelling absorbance, 30 min; inhibition, % at 10 µM; 360,000 tested, 1.4% active; AID 602449, 2012;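 active = inhibition of 50% or more, scaled per plate between neutral and stimulator controls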
proKLK7 act – proKLK7 zymogen activators, primary screen, biochemical, fluorescence intensity; AID 652039, 2013; Kallikrein-7 (Homo sapiens), P49862; 370,000 tested, 0.9% active; activation, % at 7 µM; purified proKLK7, EDANS-DABCYL substrate fluorescence; 100% is mature enzyme control, 0% vehicle;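 active = activation above the mean of all tested compounds plus 3 SD, computed per campaign excluding outliers beyond control limits, cut at about 13% in these data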
Pemphigus Ab inh – inhibitors of pemphigus antibody binding to DSG3, primary screen, biochemical, bead-based, flow cytometry, scFv-GFP; AID 588358, 2011; binding (percent of control), % at 10 µM; DSG3-coupled beads, scFv-anti-DSG3-GFP binding; active compounds read low; 310,000 tested, 0.48% active;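 active = binding more than 3 SD below its plate's average and above zero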;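 note: hits lower antibody fragment binding to DSG3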
ADAM10 inh – human ADAM10 inhibitors, primary screen, biochemical, QFRET, HTS; AID 720582, 2013; recombinant ADAM10, EDANS/DABCYL FRET peptide cleavage, 3 h; 370,000 tested, 0.62% active; inhibition, % at 7 µM; Disintegrin and metalloproteinase domain-containing protein 10 (Homo sapiens), O14672;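 active = inhibition above a per-campaign cutoff equal to the mean of compounds falling between control-based bounds plus 3 SD, cut at about 20% in these data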
Target sequence (O14672 214-748 limits assumed): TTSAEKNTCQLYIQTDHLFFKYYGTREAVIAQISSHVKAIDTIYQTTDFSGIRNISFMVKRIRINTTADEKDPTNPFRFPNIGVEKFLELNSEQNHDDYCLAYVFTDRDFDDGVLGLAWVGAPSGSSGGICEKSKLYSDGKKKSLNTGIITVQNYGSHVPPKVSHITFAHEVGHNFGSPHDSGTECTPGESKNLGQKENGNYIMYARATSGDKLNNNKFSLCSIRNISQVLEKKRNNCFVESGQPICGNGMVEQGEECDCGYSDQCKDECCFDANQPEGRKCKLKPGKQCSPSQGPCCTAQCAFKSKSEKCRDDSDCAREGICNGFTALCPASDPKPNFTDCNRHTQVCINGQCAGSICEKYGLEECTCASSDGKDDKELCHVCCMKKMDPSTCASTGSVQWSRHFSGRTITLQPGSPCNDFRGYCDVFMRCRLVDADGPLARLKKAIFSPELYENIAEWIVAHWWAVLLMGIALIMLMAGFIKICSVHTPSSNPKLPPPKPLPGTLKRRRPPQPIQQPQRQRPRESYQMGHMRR
rCAG RNA binder – binders of r(CAG) RNA repeats, primary screen, biochemical, fluorescence. r(CAG) RNA repeat, TO-PRO-1 dye displacement fluorescence. inhibition, % at 3 µM. 370,000 tested, 1.3% active;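 active = inhibition above the plate cutoff, the mean of all test compounds on that plate plus 3 SD, cut at about 35% in these data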;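 note: higher means more dye released from RNA so lower well fluorescence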
ADAM17 inh – ADAM17 inhibitors, primary screen, biochemical, QFRET; 370,000 tested, 0.83% active; inhibition, % at 6.95 µM; Disintegrin and metalloproteinase domain-containing protein 17 (Homo sapiens), P78536; recombinant ADAM17, EDANS/DABCYL FRET peptide cleavage;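 active = inhibition above the mean of compounds lying between control limits plus 3 SD, set per campaign, cut at about 8.5% in these data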
ADAM10 ctr – ADAM10 inhibitors, counter-screen for ADAM17 exosite inhibitor project, biochemical, FRET, human ADAM10; shares compounds with ADAM17 inh; recombinant ADAM10, EDANS/DABCYL FRET peptide cleavage, 3 h; inhibition, % at 6.95 µM; 2,900 tested, 47% active; AID 743256, 2014;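 active = mean inhibition over the triplicate runs exceeds the activity threshold set in the earlier primary screen, cut at about 20% in these data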
ADAM17 confirm – ADAM17 inhibitors, hit retest, confirmation, biochemical, QFRET peptide cleavage. shares compounds with ADAM17 inh. recombinant ADAM17, EDANS/DABCYL QFRET peptide cleavage. inhibition, % at 6.95 µM. 2,900 tested, 65% active;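 active = mean inhibition across replicates above the hit cutoff set in the primary screen, cut at about 8.5% in these data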
Of the large screens only hits and unclear results are named; the others gave an inactive call (follow-up assays come after a bar, where shown). The list is not random: actives were taken first. Their share in the collection is about 4.7%.

O=C(COc1ccc2c3c(c(=O)oc2c1)CCC3)N1CCCCC1	none
CCOc1ccc(S(=O)(=O)NCCC(=O)N2CC(C)OC(C)C2)cc1 (stereo not given)	none
CC1(C(=O)NS(=O)(=O)c2cccc(Cl)c2)CCN1C(=O)Cc1ccsc1 (stereo not given)	none (no result: Pemphigus Ab inh)
O=C(CSc1nc2cc(Cl)ccc2s1)c1cc2ccccc2o1	ADAM17 inh 12 | ADAM10 ctr inactive | ADAM17 confirm inactive
Cc1cccc(N2CCN(c3ccc(N4C(=O)CCCC4=O)cc3[N+](=O)[O-])CC2)c1C	ADAM17 inh 14 | ADAM10 ctr inactive | ADAM17 confirm inactive
COc1ccccc1C(=O)NCC(=O)NC(C)CCc1ccccc1 (stereo not given)	ADAM17 inh 9.2 | ADAM10 ctr inactive | ADAM17 confirm inactive
O=C(N[C@H](Cc1ccccc1)C(=O)N1CCN(c2ccc(Cl)cn2)CC1)[C@H]1O[C@@H](n2ccc(=O)[nH]c2=O)[C@H](O)[C@@H]1O	none (no result: MPTP inh, Pemphigus Ab inh)
Cc1nc(N2CCN(C)CC2)c2c(C)c(C(=O)Nc3ccc(C)c(F)c3)sc2n1	ADAM17 inh 8.8 | ADAM10 ctr inactive | ADAM17 confirm 8.8
CC1=CSC2=NC(=O)/C(=C/c3cccc(OC(=O)c4ccco4)c3)C(=N)N12	none
COc1cccc(/C=C2/NC(=O)NC2=O)c1OCC(=O)Nc1ccccc1	none
CCOC(=O)[C@]12CCCC=C1N(Cc1cccc3ccccc13)C(=O)[C@H](CC(=O)NCc1cccc3ccccc13)C2	ADAM17 inh 11 (no result: Pemphigus Ab inh) | ADAM10 ctr inactive | ADAM17 confirm inactive
CC(C)NC(=O)N[C@H]1C[C@@H]2O[C@@H](CO)CC[C@@H]2O[C@@H]1CCc1ccc(-c2ccc(F)cc2)cc1	none (no result: MPTP inh, Pemphigus Ab inh)
CCOC(=O)N1CCC(n2c(SCC(=O)Nc3ccccc3OC)nc3ccccc3c2=O)CC1	ADAM17 inh 10 | ADAM10 ctr 29 | ADAM17 confirm 16
O=C(CC1SC(=O)N(c2ccccc2)C1=O)Nc1ccccc1 (stereo not given)	ADAM17 inh 9.3 | ADAM10 ctr inactive | ADAM17 confirm 16
N#CC1(C(N)=O)OC12CCS(=O)(=O)c1ccccc12 (stereo not given)	none (no result: Pemphigus Ab inh)
Cc1ccc(/C(CSc2nccn2-c2ncc(C(F)(F)F)cc2Cl)=N\O)cc1	ADAM17 inh 15.1 | ADAM10 ctr inactive | ADAM17 confirm 9.1
Cc1ccc(C2(CCNS(=O)(=O)c3ccc(C)cc3)CCOC(C(C)C)C2)cc1 (stereo not given)	ADAM17 inh 10 | ADAM10 ctr 29 | ADAM17 confirm 16
COc1cccc(N2CCN(CC(=O)NCc3ccco3)CC2)c1	none (no result: MPTP inh, Pemphigus Ab inh)
C=C(C)CNC(=S)NNC(=O)CCn1c2ccc(Cl)cc2c2cc(Cl)ccc21	ADAM17 inh 9.7 | ADAM10 ctr 37 | ADAM17 confirm 23
O=C(CNS(=O)(=O)c1cccs1)N1CCN(c2ncccn2)CC1	none (no result: MPTP inh, Pemphigus Ab inh)
c1ccc(-n2c(SCc3cccc4ccccc34)nnc2-c2ccccn2)cc1	ADAM17 inh 9.2 (no result: MPTP inh, Pemphigus Ab inh) | ADAM10 ctr inactive | ADAM17 confirm 12
Cc1cccc2sc(NC(=O)CN(C)S(=O)(=O)c3ccc(Br)s3)nc12	ADAM17 inh 8.8 | ADAM10 ctr 44 | ADAM17 confirm 24
CC(=O)N1CC(C)Sc2ccc(S(=O)(=O)NCCc3ccc(C)cc3)cc21 (stereo not given)	ADAM17 inh 9.3 | ADAM10 ctr inactive | ADAM17 confirm inactive
Cc1cccc(C)c1-n1nnnc1C(c1ccccc1)N1CCN(C/C=C/c2ccccc2)CC1 (stereo not given)	ADAM17 inh 9.4 (no result: Pemphigus Ab inh) | ADAM10 ctr inactive | ADAM17 confirm 10
CCC(C(=O)Nc1cccc(C(F)(F)F)c1)c1ccccc1 (stereo not given)	ADAM17 inh 8.7 | ADAM10 ctr 19.9 | ADAM17 confirm 9.4
O=C(COc1cccc(Oc2ccccc2)c1)Nc1ccc(SC(F)F)cc1	ADAM17 inh 10.2 | ADAM10 ctr 31.7 | ADAM17 confirm 18.0
CCCCCCCCN1C(=O)[C@@H](CC(=O)N2CCOCC2)C[C@@]2(C(=O)OC)C1=C[C@H](C(C)(C)C)O[C@@H]2C	none (no result: MPTP inh, Pemphigus Ab inh)
COc1ccc(S[C@@H](CCN2CC[C@H](C)CCC2=O)c2ccccc2)cc1	ADAM17 inh 13.9 | ADAM10 ctr inactive | ADAM17 confirm 11.2
Cc1ccc(NC(=O)COC(=O)C2=COCCO2)c([N+](=O)[O-])c1	none
CCCCCC(=O)NC1CCCCN(Cc2ccccc2C)C1=O (stereo not given)	none (no result: MPTP inh, Pemphigus Ab inh)
O=C(C1=C[C@@H](C2CCCCC2)C[C@@H](OCc2ccc(CO)cc2)O1)N1CCN(Cc2ccc3c(c2)OCO3)CC1	ADAM17 inh 10 | ADAM10 ctr 27 | ADAM17 confirm 18
COc1ccc(NC(=O)C2CCN(S(=O)(=O)c3ccc(N4CCCC4=O)cc3)CC2)c(OC)c1	none
COc1cc(C)c(C)cc1S(=O)(=O)N1CCN(Cc2ccc3c(c2)OCO3)CC1	ADAM17 inh 8.8 (no result: Pemphigus Ab inh) | ADAM10 ctr 22.7 | ADAM17 confirm 9.3
O=C1CCc2cc(S(=O)(=O)Nc3ccc4c(c3)OCCO4)ccc2N1	none (no result: MPTP inh, proKLK7 act, Pemphigus Ab inh, rCAG RNA binder)
COc1ccc(CCC(=O)N2CCN(S(=O)(=O)c3ccc(C)cc3)CC2)cc1	none
O=C(CSc1cccc(C(F)(F)F)c1)NC(=O)c1ccccc1	ADAM17 inh 8.7 | ADAM10 ctr inactive | ADAM17 confirm inactive
C/C=C/C(=O)OCC(=O)Nc1nc2ccc(C)cc2s1	ADAM17 inh 9.3 (no result: Pemphigus Ab inh) | ADAM10 ctr inactive | ADAM17 confirm inactive
CCOc1ccccc1C=C1SC(=S)NC1=O	none
Cc1cc(C)cc(N(CC(=O)NC2CCC(C)CC2)S(=O)(=O)c2ccc(C(C)(C)C)cc2)c1 (stereo not given)	none (no result: MPTP inh, Pemphigus Ab inh)
COc1ccc2c(c1)OC[C@H]1[C@H]2N2C(=O)CN(Cc3ccc(Cl)cc3)C(=O)[C@@]2(C)[C@H]1c1ccccc1	ADAM17 inh 9.9 | ADAM10 ctr 28.9 | ADAM17 confirm 13.3
CCCCNC(=O)C[C@H]1C[C@@]2(C(=O)OC)C(=C[C@H](C(C)(C)C)O[C@@H]2C)N(CCC2=CCCCC2)C1=O	none (no result: MPTP inh, Pemphigus Ab inh)
Cc1ccc(C)c(NS(=O)(=O)c2ccc(NC(=O)CSc3ccc(Cl)cc3)cc2)c1	none
